Holding throughout (parameters): species or system human, MV4-11 + K-562 + COLO205 + SK-N-BE2 + OVCAR-8
Experiment [1] deals with HSP90AA1. The settings on record: read-out: apparent Kd; compound concentrations: 100 nM and 1000 nM (sheet 'Samples'), CATDS: 0.146358991547622; n = 1.
Experiment [2] has as its system HSP90B1. The settings on record: read-out: apparent Kd, n = 1.
Experiment [3] has as its system HSPE1. The settings on record: read-out: apparent Kd, n = 1.
Experiment [4] concerns PGK1. The settings on record: read-out: apparent Kd; compound concentrations: 100 nM and 1000 nM (sheet 'Samples'), CATDS: 0.56711536004942897; n = 1.
In experiment [5] the test system is PKM. The following applies: read-out: apparent Kd; compound concentrations: 100 nM and 1000 nM (sheet 'Samples'), CATDS: 0.16665150952337399; n = 1.
The test system of experiment [6] is GSK3A. The settings on record: read-out: apparent Kd, n = 1.
For experiment [7], the system named is GSK3B. The following applies: read-out: apparent Kd, n = 1.
Experiment [8] has as its system ICK. The settings on record: read-out: apparent Kd; compound concentrations: 100 nM and 1000 nM (sheet 'Samples'), CATDS: 0.173475626531951; n = 1.
The subject of experiment [9] is PRKCD. The settings on record: read-out: apparent Kd; compound concentrations: 100 nM and 1000 nM (sheet 'Samples'), CATDS: 0.14509929843566999; n = 1.
Experiment [10] deals with PRKCQ. The settings on record: read-out: apparent Kd; compound concentrations: 100 nM and 1000 nM (sheet 'Samples'), CATDS: 0.15135413462946001; n = 1.
Experiment [11] concerns NQO2. The settings on record: read-out: apparent Kd; compound concentrations:100 nM and 1000 nM (sheet 'Samples'); n = 1.
Experiment [12] concerns TGFBR1. The following applies: read-out: apparent Kd; compound concentrations: 100 nM and 1000 nM (sheet 'Samples'), CATDS: 0.31893275464491699; n = 1.
Experiment [13] deals with HCK. The following applies: read-out: apparent Kd; compound concentrations: 100 nM and 1000 nM (sheet 'Samples'), CATDS: 0.18431163144464899; n = 1.
Experiment [14] deals with MAPK14. The following applies: read-out: apparent Kd; compound concentrations: 100 nM and 1000 nM (sheet 'Samples'), CATDS: 0.18472106160443499; n = 1.
Experiment [15] has as its system MDN1. The following applies: read-out: apparent Kd; compound concentrations: 100 nM and 1000 nM (sheet 'Samples'), CATDS: 0.171379045218121; n = 1.
Experiment [16] deals with RET. The following applies: read-out: apparent Kd; compound concentrations: 100 nM and 1000 nM (sheet 'Samples'), CATDS: 0.22274296302997099; n = 1.
For experiment [17], the system named is YES1. The following applies: read-out: apparent Kd; compound concentrations: 100 nM and 1000 nM (sheet 'Samples'), CATDS: 0.26066512285863302; n = 1.
Experiment [18] deals with ILK. The following applies: read-out: apparent Kd; compound concentrations:100 nM and 1000 nM (sheet 'Samples'); n = 1.
In experiment [19] the test system is PKN3. The following applies: read-out: apparent Kd; compound concentrations:100 nM and 1000 nM (sheet 'Samples'); n = 1.
Experiment [20] relates to PRKX. The settings on record: read-out: apparent Kd; compound concentrations:100 nM and 1000 nM (sheet 'Samples'); n = 1.
In experiment [21] the test system is ROCK2. The following applies: read-out: apparent Kd; compound concentrations:100 nM and 1000 nM (sheet 'Samples'); n = 1.
The mark [22] stands for this setting: compound concentrations:100 nM and 1000 nM (sheet 'Samples').

For ten compounds, potency estimated from few doses results are on record in PMC11062922 (Nature Chemical Biology, 2023).

Where two headings read alike, the source gives them in different places.

As for `Cn1cc(C2=C(c3ccccc3C(F)(F)F)C(=O)NC2=O)c2ccccc21` [RO0317717-000], the potency estimated from few doses was 1.69 µM in experiment [1]; 1.53 µM in experiment [2] (compound concentrations: 100 nM and 1000 nM (sheet 'Samples'), CATDS: 0.15036452413929899); 0.337 µM in experiment [3] (compound concentrations: 100 nM and 1000 nM (sheet 'Samples'), CATDS: 0.26644464467786899); 0.0871 µM in experiment [4]; 1.09 µM in experiment [5].
For `O=C(Nc1n[nH]c2cc(-c3ccco3)ccc12)C1CC1` [SB-737447], the potency estimated from few doses was 0.498 µM in [6] (setting [22]) and 0.645 µM in experiment [7] (setting [22]).
With `Cn1cc(C2=C(c3cn(CCO)c4ccccc34)C(=O)NC2=O)c2ccccc21` [RO0318036-000], the potency estimated from few doses in experiment [6] (compound concentrations: 100 nM and 1000 nM (sheet 'Samples'), CATDS: 0.34431860248680501) is 0.263 µM; in [7] (compound concentrations: 100 nM and 1000 nM (sheet 'Samples'), CATDS: 0.35306232464093901), 0.252 µM; in [8], 1.12 µM; in [9] it was 1.97 µM; in experiment [10], 1.7 µM.
On to `Fc1ccc(-c2c(-c3ccccn3)nc3n2CCS3)cc1` [SKF-104365], for which the potency estimated from few doses in experiment [3] (setting [22]) was 0.149 µM; in experiment [11], 1.34 µM; in experiment [12], 0.537 µM.
With `COc1cccc(C2=C(Nc3ccc(Cl)c(C(=O)O)c3)C(=O)NC2=O)c1` [SB-390769], the potency estimated from few doses in experiment [6] (setting [22]) is 0.323 µM; in experiment [7] (setting [22]), 0.644 µM.
As to `COc1cc(Nc2nccc(-c3c(-c4cccc(NC(=O)c5c(F)cccc5F)c4)nn4ccccc34)n2)cc(OC)c1OC` [GSK323521A], the potency estimated from few doses is 1.57 µM in [13]; 1.56 µM in experiment [14]; 1.86 µM in [15]; 1.07 µM in [16]; 0.812 µM in experiment [17].
As for `COC(=O)Nc1nc2cc(Oc3ccc(NC(=O)Nc4cc(C(F)(F)F)ccc4Cl)cc3)ccc2[nH]1.Cl` [GW697465A], the potency estimated from few doses in experiment [2] (setting [22]) is 1.22 µM; in experiment [18], 2.22 µM.
`Cc1nnc(-c2ccc3occ(-c4ccc(S(C)=O)cc4)c3c2)[nH]1` (centres unmarked) [TPKI-85]: the potency estimated from few doses is 0.339 µM in experiment [6] (setting [22]); 0.861 µM in experiment [7] (compound concentrations: 100 nM and 1000 nM (sheet 'Samples'), CATDS: 0.41063798470662799).
`COc1cc(C2=NC(c3ccc(Cl)cc3F)C(C(=O)Nc3ccc4[nH]ncc4c3)=C(C)N2)ccn1.O=C(O)C(F)(F)F` (centres unmarked) [GSK534911A]: the potency estimated from few doses is 1.11 µM in experiment [2] (setting [22]), 1.83 µM in experiment [19], 1.32 µM in [20] and 0.22 µM in experiment [21].
On to `Cn1cc(C2=C(c3cccc(OCC(O)CO)c3)C(=O)NC2=O)c2ccccc21` (centres unmarked) [RO5198354-000], for which the potency estimated from few doses in experiment [6] (compound concentrations: 100 nM and 1000 nM (sheet 'Samples'), CATDS: 0.57799072500507098) was 0.37 µM; in experiment [7] (compound concentrations: 100 nM and 1000 nM (sheet 'Samples'), CATDS: 0.44055416886874998) it was 0.644 µM.
